The text below walks through data of the supplement of paper PMC7156485.

Common to all, as to details: concentration: 10 µM; 24 h
Assay [1] deals with HCC1569. In words: cell number relative to DMSO (% of DMSO); higher = more cells (less growth inhibition / toxicity). The procedure, abridged:
(§1)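 Using 384-well plates with 800 cells per well in RPMI plus 10% FBS, HCC1569 and TDF cells were exposed to compounds at 10 µM, in triplicate, for 24 h at 37 °C. Imaging of six fields per well at ×10 followed H1.0 and DAPI staining. The reported quantity, H1.0 nuclear intensity or cell number, is a median of replicates given as percent of the plate control, and HCC1569 values were smoothed for positional effects.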

The test system of assay [2] is TDF. The assay is described as above. The procedure, abridged: as §1
The test system of assay [3] is TDF. In words: H1.0 immunofluorescence intensity relative to DMSO (% of DMSO); higher = stronger H1.0 induction, active = 120 or more. The procedure, abridged: as §1
Assay [4] concerns HCC1569. In words: H1.0 immunofluorescence intensity relative to DMSO (% of DMSO); higher = stronger H1.0 induction, active = 140 or more. A digest of the protocol:
as §1

Structures can show the parent of a compound that is named as a salt. ± gives the standard deviation of the averaged measurements.
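Throughout, for H1.0 immunofluorescence intensity relative to DMSO: TDF is a line of transformed human dermal fibroblasts of mesenchymal origin.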
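Throughout, for cell number relative to DMSO: TDF denotes transformed human dermal fibroblasts of mesenchymal origin.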

Turning to `CN1CCN(c2ccc3ccccc3n2)CC1.O=C(O)C=CC(=O)O.O=C(O)C=CC(=O)O` [Quipazine, N-methyl-, dimaleate], the values for the cell number in assay [1] and in assay [2] were 102 and 104, respectively. For the same compound, the figures for the H1.0 immunofluorescence intensity in assay [3] and in assay [4] were 93 (inactive) and 89.8 (inactive), respectively.
The matching figures for `C[N+](C)(C)CCCCCCCCCC[N+](C)(C)C.[Br-].[Br-]` [Decamethonium dibromide]: 101, 100, 91.7 (inactive) and 88.8 (inactive).
Take `CCn1cc(C(=O)O)c(=O)c2cc3c(cc21)OCO3` [Oxolinic acid]: the results for the cell number in assay [1] and in assay [2] were 100 and 109, respectively. Further, the H1.0 immunofluorescence intensity in assay [3] was 104 (inactive); in assay [4] it was 101 (inactive).
`CC1CCC2C(C)C(=O)OC3OC4(C)CCC1C32OO4` (stereo not drawn) [Artemesinin]: the results for the cell number in assay [1] and in assay [2] were 102 ± 2.5 and 97.4 ± 2.2, respectively. Besides, the H1.0 immunofluorescence intensity in assay [3] was 95.9 (inactive); in assay [4], 116 (inactive).
`CCCCCC(C=CC=CCCCCCCCC(=O)O)OO` (stereo not drawn): the cell number in assay [1] worked out at 99.9; in assay [2], 108. The results for the H1.0 immunofluorescence intensity in assay [3] and in assay [4] were 99.2 (inactive) and 94.4 (inactive), respectively.
For `C=C1C(C)C2C(Cc3ccccc3)NC(=O)C23OC(=O)C=CC(O)CCCC(C)CC=CC3C1O` (stereo not drawn) [Cytochalasin B], in that order: 95.1, 63.7, 125 (active) and 110 (inactive).
For the compound `CC(C)C1(NC(=O)C2CC3c4cccc5[nH]cc(c45)CC3N(C)C2)OC2(O)C3CCCN3C(=O)C(Cc3ccccc3)N2C1=O.CS(=O)(=O)O` (stereo not drawn) [Dihydroergocristine mesylate], the cell number was determined as 100 in assay [1] and 110 in assay [2]. The H1.0 immunofluorescence intensity in assay [3] was 91.4 (inactive); in assay [4], 88.3 (inactive).
`CN1C(=O)C23CC4=CC=CC(O)C4N2C(=O)C1(CO)SS3` (stereo not drawn) [Gliotoxin]: the cell number in assay [1] came to 0.969; in assay [2], 0.3.
As to `CCC1CN2CCc3cc(OC)c(OC)cc3C2CC1CC1NCCc2cc(OC)c(OC)cc21.Cl.Cl` (stereo not drawn), the cell number was 60 in assay [1] and 27 in assay [2]. The H1.0 immunofluorescence intensity was 120 (inactive) in assay [3] and 100 (inactive) in assay [4].
For `C[N+](C)(C)CC#CCN1CCCC1=O.[I-]` [Oxotremorine methiodide], in that order: 106, 97, 100 (inactive) and 98.8 (inactive).
As to `NC(=O)c1cc(N2CC2)c([N+](=O)[O-])cc1[N+](=O)[O-]`, the cell number in assay [1] worked out at 96.1; in assay [2], 94. In addition, the H1.0 immunofluorescence intensity in assay [3] was 89.4 (inactive); in assay [4], 91.7 (inactive).
For the compound `NC(Cn1oc(=O)[nH]c1=O)C(=O)O` (stereo not drawn) [Quisqualic acid], the cell number was 100 in assay [1] and 94.9 in assay [2]. Moreover, the H1.0 immunofluorescence intensity in assay [3] is 102 (inactive); in assay [4], 92.7 (inactive).
As to `Cc1c(C(=O)Nc2cccc(C(F)(F)F)c2)cc(-c2ccccc2)n1CCCN1CCOCC1`, the results for the cell number in assay [1] and in assay [2] were 92.8 and 94.3, respectively. For the same compound, the H1.0 immunofluorescence intensity in assay [3] is 95 (inactive); in assay [4], 115 (inactive).
The matching figures for `CS(=O)(=O)O.Cc1c(C(=O)c2cccc3ccccc23)c2cccc3c2n1C(CN1CCOCC1)CO3` (stereo not drawn) [( R)-(+)-WIN 55,212-2 mesylate]: 72.8, 53.4, 131 (active) and 209 (active).
`CC(C)(C)c1o[nH]c(=O)c1CC(N)C(=O)O` (stereo not drawn): the values for the cell number in assay [1] and in assay [2] were 98.3 and 104, respectively. Moreover, the H1.0 immunofluorescence intensity in assay [3] was 90 (inactive); in assay [4], 95 (inactive).
As to `C=C(C)C1CNC(C(=O)O)C1CC(=O)O` (stereo not drawn) [Kainic acid], the figures for the cell number in assay [1] and in assay [2] were 103 ± 3.2 and 108 ± 3, respectively. Also, the H1.0 immunofluorescence intensity in assay [3] is 92.5 (inactive); in assay [4], 88.9 (inactive).
For `N[C@@](CF)(Cc1cnc[nH]1)C(=O)O` [MK-453 hydrochloride], the cell number in assay [1] is 101; in assay [2] it was 103. The results for the H1.0 immunofluorescence intensity in assay [3] and in assay [4] were 100 (inactive) and 91.5 (inactive), respectively.
Consider `Cl.OCc1cnc[nH]1` [4-Imidazolemethanol hydrochloride], for which the cell number in assay [1] turned out to be 99.6; in assay [2] it was 102. Also, the H1.0 immunofluorescence intensity in assay [3] is 93.3 (inactive); in assay [4], 94.1 (inactive).
For `CC(Cc1ccc(OCC(=O)[O-])cc1)NCC(O)c1cccc(Cl)c1.[Na+]` (stereo not drawn), the cell number in assay [1] is 104; in assay [2], 110. Also, the H1.0 immunofluorescence intensity in assay [3] was 89.5 (inactive); in assay [4], 88.6 (inactive).
Turning to `CCCN1CCCC(c2cccc(C#N)c2)C1.Cl` (stereo not drawn) [S(-)-DS 121 hydrochloride], the cell number in assay [1] was determined as 100; in assay [2] it was 96.1. Further, the results for the H1.0 immunofluorescence intensity in assay [3] and in assay [4] were 92.4 (inactive) and 84.5 (inactive), respectively.
On to `CCCCCCCCCCCCCCCCOCC(COP(=O)([O-])OCC[N+](C)(C)C)OC(C)=O` (stereo not drawn) [Enantio-PAF C16], for which the cell number in assay [1] turned out to be 100; in assay [2], 106. In addition, the figures for the H1.0 immunofluorescence intensity in assay [3] and in assay [4] were 93.7 (inactive) and 94 (inactive), respectively.
Consider `Cc1[nH]c2ccc(Cl)cc2c1C1=CCNCC1.Cl`, for which the cell number turned out to be 99.8 in assay [1] and 93.5 in assay [2]. Further, the H1.0 immunofluorescence intensity in assay [3] was 107 (inactive); in assay [4], 120 (inactive).
In the case of `C=CCc1cc(OC)c2c(c1)OCO2` [Myristicin], the cell number in assay [1] stood at 104; in assay [2], 103. For the same compound, the H1.0 immunofluorescence intensity in assay [3] was 104 (inactive); in assay [4] it was 81.5 (inactive).
Regarding `CC(N)C(O)c1ccccc1` (stereo not drawn) [Phenylpropanolamine], the figures for the cell number in assay [1] and in assay [2] were 102 and 94, respectively. Also, the H1.0 immunofluorescence intensity in assay [3] is 100 (inactive); in assay [4] it was 99.8 (inactive).
Consider `CCN1CC2(C)CCC(OC)C34C2C(OC(C)=O)C2(OCOC25CC(OC)C2CC3(O)C5C2OC)C14` (stereo not drawn) [Deltaline], for which the cell number came to 105 in assay [1] and 104 in assay [2]. The H1.0 immunofluorescence intensity is 98.2 (inactive) in assay [3] and 96.9 (inactive) in assay [4].
